# Laboratory results from PubChem BioAssay AID588342 (National Center for Advancing Translational Sciences (NCATS), 2011).
# About 25,000 (6.9%) of roughly 360,000 compounds were called active. Not shown: some 9% with an inconclusive outcome. Calls come from the whole dose curve; as a rule, active = well fitted inhibition curve with a large enough effect; inconclusive = small, poorly fitted or top-dose-only effect; inactive = flat fitted curve, though single readings scatter. The entries come from a sample that favours actives as a whole.
# Molecular target: Luciferin 4-monooxygenase (Photinus pyralis) (UniProt P08659)
# Sequence (P08659 whole entry, looked up): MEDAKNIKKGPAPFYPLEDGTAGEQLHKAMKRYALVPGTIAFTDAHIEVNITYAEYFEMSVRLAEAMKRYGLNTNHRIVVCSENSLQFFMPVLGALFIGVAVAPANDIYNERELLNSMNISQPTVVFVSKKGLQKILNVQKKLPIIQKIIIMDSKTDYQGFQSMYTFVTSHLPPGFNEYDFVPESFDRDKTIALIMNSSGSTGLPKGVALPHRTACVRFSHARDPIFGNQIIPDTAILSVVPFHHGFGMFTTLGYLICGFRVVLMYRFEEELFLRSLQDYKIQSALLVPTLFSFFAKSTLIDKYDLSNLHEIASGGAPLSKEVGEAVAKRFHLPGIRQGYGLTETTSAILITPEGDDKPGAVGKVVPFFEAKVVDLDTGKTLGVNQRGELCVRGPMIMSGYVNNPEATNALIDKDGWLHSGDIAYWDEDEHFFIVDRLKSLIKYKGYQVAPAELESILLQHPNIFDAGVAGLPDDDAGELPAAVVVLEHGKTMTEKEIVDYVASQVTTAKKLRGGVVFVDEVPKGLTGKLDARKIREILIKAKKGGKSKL
# Experiment: qHTS profiling assay for firefly luciferase inhibitor/activator using purifed enzyme and Km concentrations of substrates (counterscreen for miR-21 project); note: nearly all actives have a fitted effect of over 55% in size;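 for activity change, negative = inhibition: plate controls were vehicle for no effect and reference inhibitor for full effect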
# Conditions: purified FLuc, luminescence inhibition; series mostly up to 57.5 µM; activity change, negative = inhibition: at the top concentration
# Source text: MLPCN Grant: 1 R21 NS059478-01 (miR-21 grant) Assay Provider: NCGC NCGC Assay Overview: Firefly (Photinus pyralis) luciferase is one of the most commonly used transcriptional reporters for a number of reasons. It is considered one of the more dynamically responsive reporters -that is, responsive to changes in reporter transcription - as it requires no post-translational modifications and is enzymatically active directly after protein synthesis (Wood, 1998). Additionally, the half-life of the luciferase protein is short relative to other reporter-gene products (Wood, 1995). Whereas reporters with long half-lives potentially allow for increased signal due to accumulation of reporter-gene product, once accumulated in the cell, dynamic changes in reporter-gene expression may be difficult to detect(Fan and Wood, 2007; Almond et al., 2004). It has been shown that wild-type P. pyralis luciferase has a half-life of approximately […] hours in mammalian cells (Thompson et al., 1991). Firefly luciferase reporter-gene assays are also generally considered one of the most sensitive assay types (Wood, 1995; Wood, 1998). Although light produced in a bioluminescence reaction is of lower intensity than that produced during fluorescence emission, this is offset by little to no background light inherent to luminescent assays. Thus the luciferase reporter can be expressed at much lower levels than fluorescent proteins while still providing robust signal. # However, it was initially observed, in 1991, by Thompson et al., that compounds that resemble the substrates of firefly luciferase (FLuc) can act as competitive inhibitors of the enzyme, and that these compounds, upon interaction with luciferase in the cell, can actually stabilize the protein and increase its half-life. Accumulated intracellular FLuc protein can be measured as an increase in luminescence signal, upon addition of detection reagents (which contain high concentrations of FLuc substrates) commonly used in high-throughput screening. In cell-based reporter gene assays that use FLuc as the reporter gene to quantitate the potential influence of a given compound against the target biology, this apparent increase in luminescence can mistakenly be interpreted as identification of a compound that is active against the target of interest. This is the case for the miR-21 FLuc reporter gene assay used to identify inhibitors of the miR-21 pathway (PubChem AID 2289) - compounds of interest will inhibit miR-21 biogenesis/expression or activity, and are identified by causing an increase in luminescence, due to increased FLuc translation. However, FLuc inhibitory compounds that stabilize the FLuc protein will give an identical read-out, making it difficult to distinguish compounds that are active against the target from those active against FLuc. Previous profiling work to determine the prevalence of compounds that affect FLuc enzymatic activity (PubChem AID 411) identified that ~3% of the MLSMR library (then at ~72K) inhibited FLuc. […] Since the MLSMR had grown to ~350K compounds, and since it was expected that a significant percentage of compounds found active in the miR-21 FLuc assay would be FLuc inhibitors, the library was screened for activity against FLuc using a biochemical assay of purified FLuc and KM concentrations of FLuc substrates (D-luciferin and ATP).
# NCGC Assay Protocol Summary: Reagents: 50mM Tris acetate, pH 7.5; 10mM Mg acetate; 10uM D-luciferin (Sigma #L9504); 10uM ATP; 0.01% Tween-20; 0.05% BSA; 10nM P. pyralis luciferase (Sigma #L9506) Control compounds used were two known firefly luciferase inhibitors (compounds (2) and (5) in Auld et al., 2010), and DMSO. […]
Compound,"activity change, negative = inhibition",Potency
CN(c1ccccc1)S(=O)(=O)c1cc(C(=O)Nc2nc3ccccc3[nH]2)ccc1Cl,-20.5% (inactive),
O=C(Nc1ccccn1)C1CCN(S(=O)(=O)c2ccccc2)CC1,,23.9 µM (active)
COc1ccc(-n2c(SCC(N)=O)nc3c(oc4ccccc43)c2=O)cc1,1.9% (inactive),
Cc1c(C(=O)N2CCCC2)oc2c1-c1nn(CC(=O)NCc3ccc(OC(C)C)cc3)cc1CC2,-13.6% (inactive),
COCCCNC(=O)COc1cc(C)c(Cl)c(C)c1,0.797% (inactive),
CCCCn1cc(S(=O)(=O)c2ccc(OCC)cc2)c(=O)c2cc(OC)c(OC)cc21,0.657% (inactive),
CCCCn1c(=O)c2oc3ccccc3c2n(CC(=O)Nc2ccccc2OC)c1=O,-0.61% (inactive),
COc1cc2ccccc2cc1C(=O)Nc1ccncc1,,12 µM (active)
Cc1cccc(N2CCN(c3c(CN4CCCC4)c(=O)oc4ccccc34)CC2)c1C,-0.54% (inactive),
Cc1cccc(N2CCN(C(=O)c3cc4c(=O)oc5ccccc5c4s3)CC2C)c1 (configuration not stated),-0.651% (inactive),
O=C(c1cnn(-c2ccc(Cl)cc2)c1)c1ccccc1O,,2.13 µM (active)
COc1ccccc1-c1sc2ccccc2c1-c1ccc(Br)nc1,4.94% (inactive),
CC(C)(C)C1C/C(=C/c2ccco2)C(=O)/C(=C/c2ccco2)C1 (configuration not stated),8.48% (inactive),
Nc1ccn(CC(=O)N2CCN(c3ccccn3)CC2)c(=O)n1,-1.29% (inactive),
CCOc1ccc(/C=N/NC(=O)C(C)Sc2ccccn2)cc1OCC (configuration not stated),-1.41% (inactive),
CS(=O)(=O)N1CCc2nc(-c3ccccc3)sc2C1,,9.53 µM (active)
Cc1ccc(C(=O)N/N=C/c2sc(=O)n(Cc3cccc(C(=O)O)c3)c2Cl)cc1,,16.9 µM (active)
Cc1ccc2sc(N(Cc3cccnc3)C(=O)C3COc4ccccc4O3)nc2c1C (configuration not stated),5.08% (inactive),
Cc1ccc(C(=O)NNC(=O)c2ccncc2)cc1S(=O)(=O)N1CCCCC1,-0.932% (inactive),
Cc1cc(Cl)ccc1OCC(=O)N(Cc1ccc(N(C)C)cc1)C1CCS(=O)(=O)C1 (configuration not stated),-12.5% (inactive),
CN(C(=O)CCn1c(=S)oc2ccccc21)C1CCCCC1,-8.28% (inactive),
CN1CCN(CC(=O)Nc2sc3c(c2C#N)CCC(C(C)(C)C)C3)CC1 (configuration not stated),2.26% (inactive),
O=C(Nc1c(Cl)cccc1Cl)C1CCC1,2.13% (inactive),

Compound,"activity change, negative = inhibition",Potency
COC(=O)c1cc(OC)ccc1-c1ccc(OC)cc1,0.668% (inactive),
O=C(CCNS(=O)(=O)c1ccccc1C(F)(F)F)Nc1ccncc1,6.96% (inactive),
CCc1ccc(-c2nn(-c3ccccc3C)cc2C(=O)N2CCN(C3CCS(=O)(=O)C3)CC2)cc1 (configuration not stated),2.23% (inactive),
CCOc1ccccc1NC(=O)c1ccc2c(c1)CCN2S(=O)(=O)c1ccc(C)cc1,-0.319% (inactive),
NC(=O)C1CCN(C(=O)c2cccc(NC(=O)c3nsc4ccccc34)c2)CC1,,12 µM (active)
COc1cc(N=Cc2c(O)c3ccccc3oc2=O)c(OC)cc1Cl,0.283% (inactive),
Cc1ccccc1OCc1ccc(-c2nc(C#N)c(N3CCCCC3)o2)o1,3.38% (inactive),
O=C(c1ccc2nc(N3CCOCC3)sc2c1)N1CCN(c2ccc(Cl)cc2)CC1,-1.27% (inactive),
O=C1NC(Nc2nc3ccccc3s2)(C(F)(F)F)C(=O)N1C1CCCCC1 (configuration not stated),0.553% (inactive),
Cc1ccc(C(=O)Nc2ccc(OCc3cc(=O)n4c(C)csc4n3)cc2)cc1,-1.13% (inactive),
CC(=O)Nc1ccc(NC(=O)COC(=O)c2ccccc2C(=O)c2ccccc2)cc1,-0.276% (inactive),
O=C(c1ccc(F)cc1)n1c(=S)nc2ccccn21,,0.269 µM (active)
COc1ccc(C2=Nc3cc(C)ccc3OC2)cc1,,0.379 µM (active)
CCc1nnc(NC(=O)CCCSc2nc3ccccc3[nH]2)s1,-6.22% (inactive),
Cc1cc(C)cc(NC(=S)NCCc2c[nH]c3ccccc23)c1,-0.441% (inactive),
CCOC(=O)/C(=N\Nc1cc(Cl)ccc1Cl)N1CCN(C)CC1,-1.6% (inactive),
CCCOc1cccc(C(=O)NCCCNC(=O)c2cccnc2)c1,3.75% (inactive),
COc1cc(/C=N/NC(=O)CNC(=O)c2ccncc2)ccc1OC(C)=O,3.06% (inactive),
COc1ccc(N(CC(=O)Nc2cccc3ccccc23)S(C)(=O)=O)c(OC)c1,-3.27% (inactive),
CC(=O)Nc1cccc(NC(=O)CSc2cn(CC(=O)N3CCCC3)c3ccccc23)c1,-1.16% (inactive),
CCCn1nc(NC(=O)C(C)C)c2cc3cc(OC)ccc3nc21,-7.62% (inactive),
C/C(=N\Nc1ccc(S(N)(=O)=O)cc1[N+](=O)[O-])c1cccs1,0.692% (inactive),
COCCn1cnnc1SCC(=O)Nc1cccc(S(=O)(=O)N2CCCCC2)c1,3.11% (inactive),

Compound,"activity change, negative = inhibition",Potency
O=C(Nc1ccc(C(=O)OCc2cc(=O)n3nc(C4CC4)sc3n2)cc1)c1ccc(F)cc1,-0.0489% (inactive),
O=C(OC1CCOC1=O)c1ccc(-c2nc3ccccc3s2)s1 (configuration not stated),,0.19 µM (active)
CC1CCN(C(=O)c2ccc3c(=O)n4c(nc3c2)CCCCC4)CC1,2.48% (inactive),
COc1ccc(-c2noc(C(C)NS(=O)(=O)c3ccc(NC(C)=O)cc3)n2)cc1 (configuration not stated),-1.43% (inactive),
COc1ccc(NC(=O)CN2CCCN(Cc3ccccc3)S2(=O)=O)cc1,-13.7% (inactive),
O=S(=O)(NCCCCCCNS(=O)(=O)c1c(F)cccc1F)c1ccc2c(c1)OCCO2,4.33% (inactive),
CCC(=O)Nc1cccc(-c2nc3cc(C)ccc3o2)c1,,2.69 µM (active)
CC1=C(C(=O)OCC2CCCCC2)C(c2c(F)cccc2Cl)CC(=O)N1 (configuration not stated),-1.11% (inactive),
N=C1C(c2nc3ccccc3s2)=C(O)CN1NC(=O)c1ccc([N+](=O)[O-])cc1,,13.5 µM (active)
COc1ccccc1OCCNC(=O)C(CCSC)NC(=O)COc1ccccc1 (configuration not stated),0.951% (inactive),
Oc1ccc(Br)cc1/C=N/Nc1ccccn1,,8.49 µM (active)
COc1ccc(CCN(C(=O)COc2ccccc2)c2nc(-c3ccccc3)cs2)cc1OC,0.0185% (inactive),
CCN(CC)S(=O)(=O)c1ccc(C)c(NC(=O)COc2ccc(Br)cc2Cl)c1,3.98% (inactive),
CC(C)CCNC(=O)CSc1nc2ccccc2nc1Cc1ccc(Cl)cc1,-4.71% (inactive),
CC(C)c1ccc(/C=C/C(=O)NCCCN2CCOCC2)cc1,,21.3 µM (active)
O=C(NCCc1csc(-c2ccc(C(F)(F)F)cc2)n1)C(=O)Nc1ccc(F)c(Cl)c1,0.42% (inactive),
CC(=C/c1ccccc1)/C=N/NC(=O)c1cc(C)oc1C,,1.35 µM (active)
Cc1ccn2c(=O)c(C(=O)NCCC3=CCCCC3)c(O)nc2c1,6.04% (inactive),
CCOC(=O)c1ccc(NC(=O)CSc2nc3c([nH]c4ccccc43)c(=O)n2C)cc1,2.26% (inactive),
Cc1ccc(C2CCN(C(=O)c3cnn(-c4ccccc4Cl)c3C3CCN(C(=O)OC(C)(C)C)CC3)C2)cc1 (configuration not stated),0.553% (inactive),
Cc1oc2ccc(O)c(CN3CCOCC3)c2c1C(=O)Nc1cccc(Cl)c1C,-1.52% (inactive),
